# In ChEMBL document CHEMBL4513216, “Probing the Open Global Health Chemical Diversity Library for Multistage-Active Starting Points for Next-Generation Antimalarials” (ACS Infect Dis, 2020):
# Hit rate of the full screen: of about 69,000 compounds, about 8,600 (12%) showed an effect of 50% or more. This excerpt belongs to a sample that is enriched for strong results.
# Test system: Plasmodium berghei
# Assay: Screen against P. berghei liver stage (PbLuc), transformed with Luciferase, at 10uM
# Assay type: functional, HepG2
# Conditions: tested at 10 uM
row,Compound,INHIBITION [%]
1,Cc1cccc(OCCNC(=O)CN2CCc3cncnc3C2)c1,22.3
2,CN1CCN(C2CCN(CCOc3ccc(Cl)cc3)CC2)C1=O,36.1
3,CN(C)C(=O)CN1C[C@H]2CC[C@@H](C1)N(Cc1cccc(Cl)c1Cl)C2,61.8
4,Cc1csc(CNC(=O)N2CCCC(c3nncn3C)C2)n1 (configuration not stated),-23.9
5,CN(C)C(=O)N1CCC2(CC1)COCCN(c1ncccn1)C2,-30
6,Cc1ccc(CCC(=O)N2CCn3c(nnc3C(C)C)C2)cc1Cl,8.41
7,Cc1c[nH]nc1C1CCN(C(=O)CC2CCCC2)C1 (configuration not stated),-136
8,O=C(NCC1CCCO1)c1cc(-c2cccnc2)c2cnccc2n1 (configuration not stated),31.3
9,Cc1noc(C)c1C(=O)N1CCC2(CCc3ccccc3C(=O)N2)C1 (configuration not stated),9.925
10,COC(C)(C)CC(C)NCc1cc(-c2ccco2)on1 (configuration not stated),29.2
11,O=C1NCC2(CCCN(C(=O)c3ccc4c(c3)OCCO4)CC2)O1 (configuration not stated),42.6
12,CCn1cc(NC(=O)c2c(C)nn(C)c2C)c(C(N)=O)n1,27.4
13,CCOc1ccccc1C1CCCN1 (configuration not stated),15.8
14,CCNc1nc(C)c(C(=O)N2CCN(c3ncccc3C)CC2)s1,-11.2
15,CNC(=O)CN1CCc2c(CNc3nccs3)n[nH]c2C1,-4.88
16,CC(=O)Nc1nc2c(s1)C1(CCN(C)CC1)Nc1ccccc1S2,10
17,COCCCN1CC2(CCN(C(=O)c3ccc(=O)n(C)c3)CC2)CC1=O,-14.7
18,CC1(c2ccccc2)CCCN(Cc2cncn2C2CCCC2)C1 (configuration not stated),89.6
19,CN(C)c1cnn(CC(=O)N2CCN(Cc3cccs3)CC2)c(=O)c1,65.7
20,COCCCC1CCCCN1C(=O)c1ccc(SCCO)cc1 (configuration not stated),52.6
21,c1cnc(-c2nn3c(CN4CCOCC4)nnc3s2)cn1,4.35
22,Cc1nc(CN(C)CC2CCCN(CCc3ccc(Cl)cc3)C2)no1 (configuration not stated),40.8
23,Cc1csc(C2CCCCN2C(=O)c2cc(C3CC3)[nH]n2)n1 (configuration not stated),13.6
24,O=C(CN1CCCC1c1nc(-c2ccccc2)no1)N1CCOCC1 (configuration not stated),-21.8

row,Compound,INHIBITION [%]
1,CCCS(=O)(=O)CCN1CCN(c2cc(F)ccc2F)CC1,25.2
2,C1CCN(CCOC2CCNC2)CC1 (configuration not stated),5.42
3,Cc1c(C(=O)N2CCN(C)CC2)n(C)c2ccc(Cl)cc12,20.9
4,Cn1cccc1C1CCCN1Cc1noc(C(C)(C)C)n1 (configuration not stated),-40.5
5,Cc1occc1C(=O)NCCOc1ccc(C(F)(F)F)cn1,27.7
6,CN(CCOc1cccc(F)c1)CC(=O)Nc1ccncc1,21.55
7,C=C(C)Cn1c(=O)nc(N)c2c(-c3ccc(OC)cc3)csc21,33.2
8,COCC(=O)N1CCCC1c1nc(C)c2c(n1)N(CC(C)C)C(=O)CC2 (configuration not stated),-16.9
9,O=C(Cc1ccccn1)NCC1OCCc2cn(CC3CC3)nc21 (configuration not stated),3.25
10,CN(C)CCN1CCOCC2(CCCN(C(=O)c3cccn3C)C2)C1 (configuration not stated),47.9
11,CCc1c(C)nc(-n2nc(C3CC3)cc2NC(C)=O)[nH]c1=O,93.7
12,CCN1C(=O)C[C@@H]2[C@@H]1CCN2S(=O)(=O)Cc1ccc(C)cc1,-17.1
13,CCCNC(=O)C1CCN(Cc2csc(C(C)C)n2)CC1,42
14,c1cncc(OCc2noc3c2CN(Cc2ccco2)CC3)c1,38.5
15,CCCOc1ccc(C(=O)N2CC[C@@H]3CC[C@H](C2)N3)cc1Cl,-4.4
16,CC(CNC(=O)Nc1ccc(F)cc1Br)N1CCOCC1 (configuration not stated),46.6
17,O=C1CCC2(CCCN(C(=O)Cc3cccnc3)C2)N1 (configuration not stated),0.112
18,Nc1cccnc1N1CCCCCC1,-12.1
19,Cc1noc(-c2cccnc2N(C)Cc2ccc([S+](C)[O-])cc2)n1 (configuration not stated),79.9
20,O=C(c1ccccc1)N1Cc2nccn2CC(Cn2ncccc2=O)C1 (configuration not stated),11.5
21,O=S(=O)(c1ccccc1)N1C2CCC(O)(CC2)C1CN1CCOCC1 (configuration not stated),23.7
22,N#Cc1ccnc(N2CCC(NCCN3CCOCC3)CC2)c1,66.5
23,O=C(Cc1csc(-c2ccccc2F)n1)NCc1ccc(C(=O)O)cc1,2.61
24,O=C1N(c2ccsc2)CCC12CCCN(CC1CC1)C2 (configuration not stated),57.9

row,Compound,INHIBITION [%]
1,CSc1ncccc1C(=O)NCCC(O)c1ccco1 (configuration not stated),53.2
2,Cc1noc(CCCC(=O)NC(C)c2ccc(Cl)s2)n1 (configuration not stated),-2.95
3,CCn1nc2ccc(S(=O)(=O)N3CCSCC3)cn2c1=O,7.92
4,CCN1CC2(CCC1=O)CCN(C(=O)C(O)c1cccc(Cl)c1)CC2 (configuration not stated),71.1
5,COc1ccc(-c2n[nH]cc2CN(C)Cc2nnc(C)o2)c(F)c1,23.8
6,CC(C)c1ccc(C(O)CN2CCN(Cc3nccn3C)CC2)cc1 (configuration not stated),-65.3
7,CC(C)CCN(C(=O)CCn1cc(S(N)(=O)=O)cn1)C1CC1,11.4
8,CC(C)(C)C(=O)CN1CCc2ccccc2NCCC1=O,15.4
9,O=C(c1ccc[nH]1)N1C[C@H](OCc2ccccn2)[C@H]2COC[C@H]21,64.8
10,CN(C)CCN1CCCC12CCN(C(=O)c1cccnc1)CC2,11.6
11,CNC(=O)[C@H]1C[C@@H]2CN(C(=O)c3ccc(C)nc3)C[C@@H]2N1C(C)C,11.3
12,c1ccc(C[C@H]2CN(Cc3nccs3)CC[C@H]2OCC2CC2)cc1,50
13,O=C(CCC(=O)N1CCCC1c1ccsc1)N1CCOCC1 (configuration not stated),7.24
14,CCc1ccc2c(c1)C(CCNC(=O)Cc1ccc(F)cc1)C(=O)N2 (configuration not stated),53.6
15,c1cnc2c(c1)cc([C@H]1CCCO1)n2CCN1CCOCC1,30.1
16,Cc1noc(-c2ccc(Oc3cccc(CN4CCCC4)c3F)nc2)n1,35
17,Cc1ccccc1OCCn1cnc2oc(C)c(C(=O)O)c2c1=O,-16.3
18,CN(C)CCN1C(=O)CCCC12CCCN(Cc1ccc[nH]1)C2 (configuration not stated),26
19,OCc1c(Cl)ncn1-c1ccc(F)cc1,52.8
20,COCc1nn(C(C)C)c2c1CCN(Cc1ccoc1)C2,-76.7
21,CC(=O)N1CCN(C(=O)c2csc(-c3ccc(C)cc3C)n2)CC1,17
22,Cc1nc(C(=O)N2CCCN(Cc3cnn(C)c3)CC2)ccc1C#N,15.1
23,O=C(c1cc(C2CC2)[nH]n1)N1CCN(Cc2ccccc2)CC1,-26.6
24,O=C(c1cc(Cn2ccc3ccccc32)[nH]n1)N1CCCCC1CO (configuration not stated),13
